# This is one part of a sample in which hits are shown more often than they occur.
# U2OS ROS induce – cancer cell ROS induction. U2OS ROS induction, H2DCF-DA fluorescence. ROS induction (% of piperlongumine), % at 10 µM. 46,000 tested, 2% active; in the data active = ROS induction above about 79%, passing the limit was not always enough; inconclusive = no clear call, values can overlap the other calls;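 also: 0% = DMSO vehicle median and 100% = reference compound median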
# NOMO-1 viab – STK33 inhibitor candidate reducing NOMO-1 cell viability | 37,000 tested, 7.5% active | NOMO-1 AML viability, CellTiter-Glo luminescence, 72 h | inhibition, % (concentration not given with the values); in the data active = inhibition above about 80%; inconclusive = no clear call, values can overlap the other calls
# * hit, by the source's call; ? = inconclusive; nt = no result given.
SMILES,U2OS ROS induce,NOMO-1 viab
Cc1ccc(C(=O)N2CC(C)CC(C)C2)cc1 (stereo not drawn),2,nt
Cc1ccc(C)c(OCC(=O)Nc2cccc(Oc3ccc4c(c3)C(=O)NC4=O)c2)c1,nt,9
N#C/C(=C\N1CCC(n2cccc2)CC1)S(=O)(=O)c1ccccn1,-11,nt
Cc1ccc(-n2c(N)c(C#N)c3nc4ccccc4nc32)cc1C,-11,nt
C[C@H]1CN([C@@H](C)CO)C(=O)Cc2cc(NS(=O)(=O)c3cn(C)cn3)ccc2O[C@@H]1CN(C)CC1CCCCC1,27,19
COc1cc2c(cc1OC)CN(C(=O)[C@H]1[C@@H]3C(=O)O[C@@H](c4ccccc4)[C@@H](c4ccccc4)N3[C@@H](c3ccc(O)cc3)[C@]13C(=O)Nc1ccccc13)CC2,2,nt
C[C@@H]1CN([C@H](C)CO)C(=O)c2cccc(NC(=O)Nc3ccc(C(F)(F)F)cc3)c2O[C@@H]1CN(C)Cc1ccc(-c2ccccc2)cc1,29,?
COC(=O)CSc1nnc(-c2cccs2)n1-c1ccc(Cl)cc1,14,101*
Cc1ccc(O)c(/C=N/NC(=O)CCCCC(=O)NO)c1,1,nt
COc1cccc(C=C2C(=O)c3ccccc3C2=O)c1OC(C)C,?,104*
COc1ccc(C(=O)N(Cc2nc(-c3ccc(C)cc3)no2)C(C)C)cc1,10,-2
Cc1ccc(S(=O)(=O)N(C)C[C@H]2Oc3c(NC(=O)Nc4ccc(C(F)(F)F)cc4)cccc3C(=O)N([C@@H](C)CO)C[C@@H]2C)cc1,4,63
CC1(C)Cc2c(sc3ncn4nc(-c5ccccc5)nc4c23)C(C)(C)N1,28,117*
CNC[C@H]1Oc2ccc(NS(=O)(=O)c3c(C)noc3C)cc2C(=O)N([C@@H](C)CO)C[C@H]1C,-18,27
C[C@H]1CN([C@@H](C)CO)C(=O)Cc2cc(NC(=O)Nc3ccc(C(F)(F)F)cc3)ccc2O[C@@H]1CN(C)Cc1ccncc1,-6,20
C[C@@H]1CN([C@@H](C)CO)C(=O)c2cccc(NS(=O)(=O)c3ccc(Cl)cc3)c2O[C@@H]1CN(C)Cc1ccc(Oc2ccccc2)cc1,71,88*
Cc1cc(C(=O)Nc2cccc3c2O[C@H](CN(C)S(=O)(=O)c2cccs2)[C@@H](C)CN([C@H](C)CO)C3=O)n(C)n1,-11,5
COC(=O)COc1cccc(NC(=O)c2cccc(C)c2)c1,-13,121*
COc1ccc(/C=N/NC(=O)CCCCCCC(=O)O)c(O)c1,6,nt
C=C1CC[C@@H](O)[C@]2(C)C[C@H]3OC(=O)C(=C)[C@H]3CC12 (stereo partly drawn),60,104*
C[C@@H]1CN([C@H](C)CO)C(=O)c2cccc(NC(=O)Nc3ccc(C(F)(F)F)cc3)c2O[C@H]1CN(C)Cc1ccc(C(F)(F)F)cc1,22,?
C[C@@H]1CN([C@H](C)CO)C(=O)Cc2cc(NS(=O)(=O)c3ccc(F)cc3)ccc2O[C@H]1CN(C)Cc1ccc(Oc2ccccc2)cc1,45,127*
C[C@@H]1CN([C@H](C)CO)C(=O)c2cccc(NC(=O)c3ccc(-c4nccs4)cc3)c2O[C@H]1CN(C)Cc1ccc(C(=O)Nc2ccccc2N)cc1,95*,128*
COc1ccc(NC(=O)Nc2ccc3c(c2)C(=O)N([C@@H](C)CO)C[C@@H](C)[C@@H](CN(C)Cc2ccncc2)O3)cc1,-14,22
NC(=O)NC1C(=O)c2ccccc2OC1c1ccccc1 (stereo not drawn),1,114*
SMILES,U2OS ROS induce,NOMO-1 viab
COc1ccc(NC(=O)Nc2ccc3c(c2)C(=O)N([C@@H](C)CO)C[C@H](C)[C@@H](CN(C)Cc2ccc(Oc4ccccc4)cc2)O3)cc1,23,33
C[C@H]1CN([C@@H](C)CO)C(=O)Cc2cc(NC(=O)CCN3CCOCC3)ccc2O[C@H]1CN(C)Cc1ccc(C(=O)Nc2ccccc2N)cc1,-12,132*
COc1cccc(C(=O)COc2cccc(NC(=O)c3cccc([N+](=O)[O-])c3)c2)c1,-4,?
Cc1nc(SCC(=O)NCc2ccco2)c2c3c(sc2n1)CCC3,1,14
Cc1c(-c2ccccc2)nc2sc3c(c2c1N)CCCC3,92*,nt
COc1ccc([Si](C)(C)[C@@H]2[C@@H](CC(=O)N3Cc4ccccc4C[C@H]3CO)O[C@]3(C(=O)N(C)c4c(Br)cc(C)cc43)[C@H]2C)cc1,22,nt
C[C@H]1CN([C@@H](C)CO)C(=O)c2cc(NS(=O)(=O)c3ccc(F)cc3)ccc2O[C@@H]1CN(C)S(C)(=O)=O,1,12
C[C@@H]1CN([C@H](C)CO)C(=O)c2cccc(NC(=O)Nc3cccc4ccccc34)c2O[C@@H]1CN(C)Cc1ccc(-c2ccccc2)cc1,23,107*
C=C1C(=O)O[C@@H]2C[C@H](C)C3C[C@H](O)[C@H](O)[C@@]3(C)C[C@H]12 (stereo partly drawn),28,nt
C[C@@H]1CN([C@H](C)CO)C(=O)c2cc(NC(=O)Nc3cccc4ccccc34)ccc2O[C@H]1CN(C)Cc1ccc(-c2ccccc2)cc1,-8,118*
CCCCCC(=O)O[C@]1(C(C)=O)CCC2C3CCC4=CC(=O)CC[C@]4(C)C3CC[C@@]21C (stereo partly drawn),71,110*
CC(C)NC(=O)Nc1ccc2c(c1)CC(=O)N([C@H](C)CO)C[C@@H](C)[C@@H](CN(C)C(=O)Nc1ccccc1)O2,31,15
CC(=O)Nc1ccc(NS(=O)(=O)c2ccc(C)cc2[N+](=O)[O-])cc1,-5,21
C[C@@H]1CN([C@@H](C)CO)C(=O)c2cccc(NC(=O)CCCCCC(=O)Nc3ccccc3N)c2O[C@@H]1CN(C)C(=O)Nc1ccc(C(F)(F)F)cc1,-7,118*
CC(C)(CC(=O)O)CC(=O)Nc1ccc(Cl)cc1Cl,12,nt
COc1ccc(S(=O)(=O)Nc2cccc3c2O[C@@H](CN(C)Cc2ccc(C(F)(F)F)cc2)[C@@H](C)CN([C@H](C)CO)C3=O)cc1,17,96*
C[C@H]1CN([C@@H](C)CO)C(=O)c2cc(NC(=O)NC3CCCCC3)ccc2O[C@H]1CN(C)C(=O)Nc1ccccc1,-11,0
Cc1cc(=O)[nH]c(SCCOc2ccc(F)cc2)n1,36,4
C[C@H]1CN([C@@H](C)CO)C(=O)c2cccc(NC(=O)NC3CCCCC3)c2O[C@@H]1CN(C)S(=O)(=O)c1ccc(Cl)cc1,19,5
Cc1ccc(S(=O)(=O)NC(C)C(=O)Nc2ccc(C)c(Cl)c2)cc1 (stereo not drawn),nt,21

# Screening results as filed in PubChem.
